The text below walks through data of PubChem BioAssay (Tox21).

Unmarked numbers belong to inactive results. Results filed as inconclusive are left out. The source made the active and inactive calls. Unless noted, calls follow the shape of the full dose curve.

The nature of assay [1]: Nuclear factor erythroid 2-related factor 2/antioxidant responsive element (Nrf2/ARE) small molecule agonists: qHTS cell viability counter screen in human keratinocytes (AID 1919968; active = well fitted curve in the direction sought with a large enough effect in the repeat runs; an effect the other way counts as inactive or inconclusive; also: nearly all actives have a fitted effect of over 55% in size; also: potency is read from the fitted curve at half-maximal effect). The procedure, abridged:
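HaCaT ARE reporter line, 1,500 cells/well; 5 h settle, 37 C/5% CO2; cpd in DMSO pinned; 23 h exposure; CellTiter-Fluor, 1 h; fluorescence.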
For orientation: In qHTS, concentration-response curves come from the screen itself.

Assay [2] concerns the target Gonadotropin-releasing hormone receptor (Homo sapiens) (UniProt P30968). The assay can be described thus: Human gonadotropin-releasing hormone receptor (GnRHR) small molecule agonists, calcium flux assay in GnRHR-HEK293 cells (AID 1920063). Also: nearly all actives have a fitted effect of over 35% in size. Summed up:
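GnRHR-HEK293, 1500 cells/well, 18 h 37 C/5% CO2; Ca dye 1 h 37 C; cpd pinned (DMSO), agonist mode; kinetic FL 480/540, 3 min, 1 s reads; 15 conc, n=3.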
On the technique in general: Calcium flux is commonly read through the fluorescence of an indicator in the cells.

Assay [3] addresses KiSS-1 receptor (Homo sapiens) (UniProt Q969F8). The assay can be described thus: Human kisspeptin (KISS1R) small molecule agonists, calcium flux assay in KISS1R-HEK293 cells (AID 1920064; active = well fitted curve in the direction sought with a large enough effect in the repeat runs; an effect the other way counts as inactive or inconclusive). Summed up: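 Stable human KISS1R HEK293 line; 18 h plating, 37 C/5% CO2; calcium dye 1 h 37 C; compound pin transfer; kinetic fluorescence Ex/Em 480/540, 3 min.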
A short description of assay [4]: G protein-coupled receptor (GPCR) small molecule agonists, calcium flux assay: HEK293 wild type cell line counter screen (AID 1920065). Summed up: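 Kinetic fluorescence at Ex/Em 480/540, recorded every second over 3 min, served as the read-out after compound addition. Each compound was tested at 15 concentrations in triplicate on cells pre-loaded with calcium dye for 1 h.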

The nature of assay [5]: p53 small molecule agonists, cell-based qHTS assay with human liver microsomes: qHTS cell viability counter screen (AID 1963579). Also: nearly all actives have a fitted effect of over 45% in size. The procedure, abridged:
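Metabolic activation used human liver microsomes and NADPH, both 0.5 mg/mL final, over 16 hours at 37 C on p53RE-bla cells (4,000/well). Cytotoxicity measured by CellTiter-Glo luminescence, 30 min at room temperature.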

Assay [6] can be described thus: p53 small molecule agonists, cell-based qHTS assay with rat liver microsomes: qHTS cell viability counter screen (AID 1963580). Also: nearly all actives have a fitted effect of over 45% in size. The procedure, abridged:
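HCT-116 p53RE-bla, 4,000 cells/well, 5 h pre-incubation; cpd + rat liver microsomes 0.5 mg/mL + NADPH 0.5 mg/mL (final); 16 h, 37 C; CellTiter-Glo, 30 min RT; luminescence.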

Assay [7] in a line: p53 small molecule agonists, cell-based qHTS assay: qHTS cell viability counter screen (AID 1963581). Also: nearly all actives have a fitted effect of over 45% in size. The procedure, abridged: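 HCT-116 p53RE-bla cells, 4,000/well, plated 5 h before compound pin transfer; 16 h at 37 C; bla substrate 2 h RT; then CellTiter-Glo, 30 min RT, luminescence.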
The nature of assay [8]: p53 small molecule agonists, cell-based qHTS assay (AID 1963582; active = well fitted activation curve with a large enough effect in the signal ratio in the repeat runs, not every such curve was filed as active; the % refers to the signal ratio). Summed up: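 Reporter line: p53RE-bla. Pre-incubation 5 h, 37 C, 5% CO2; compound (DMSO, pin tool) 16 h, 37 C; B/G FRET substrate 2 h RT; fluorescence intensity read.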
Assay [9] addresses 5-hydroxytryptamine receptor 2A (Homo sapiens) (UniProt P28223). Nature of the assay: 5-hydroxytryptamine receptor 2A (HTR2A) small molecule agonists, cell-based qHTS assay (AID 1963587). Also: nearly all actives have a fitted effect of over 30% in size. Also: potency is read from the fitted curve at half-maximal effect. The procedure, abridged: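 Kinetic calcium-flux fluorescence (2 min, 1 sec intervals) after compound addition in agonist mode. HTR2A-CHO cells were cultured 18 h, then dye-loaded 1 h at 37 C.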

Assay [10] deals with Muscarinic acetylcholine receptor M1 (Homo sapiens) (UniProt P11229). The assay can be described thus: Cholinergic receptor muscarinic 1 (CHRM1) small molecule antagonists, cell-based qHTS assay (AID 1963588). Also: nearly all actives have a fitted effect of over 40% in size. Summed up:
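CHRM1-CHO calcium-flux assay, antagonist mode. Cells were seeded 18 h, dye-loaded 1 h at 37 C and given compound for 5 min at RT, then acetylcholine was added at 50nM. FDSS fluorescence was read 3 min; 15 concentrations, three runs.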

Assay [11] has the same target. Nature of the assay: Cholinergic receptor muscarinic 1 (CHRM1) small molecule agonists, cell-based qHTS assay (AID 1963589). Also: nearly all actives have a fitted effect of over 35% in size. Summed up: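 Human M1 in stable CHO line; 18 h plating, 1 h dye load 37 C; cpd added (agonist mode); Ca2+ fluorescence kinetic read, 1 s intervals; 15 conc, 3 runs.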
Assay [12] concerns the target Beta-2 adrenergic receptor (Homo sapiens) (UniProt P07550). The assay can be described thus: Adrenergic beta2 receptor (ADRB2) small molecule antagonists, cell-based qHTS assay (AID 1963592). Also: series mostly up to about 92 µM; nearly all actives have a fitted effect of over 50% in size. Summed up: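 Cells (CHO, stable ADRB2 overexpression) incubated 18-20hr at 37C; compounds added from DMSO; agonist mix (1nM isoproterenol, 100uM IBMX, 25uM Ro-20-1724) added; 0.5hr RT; d2-cAMP and anti-cAMP-cryptate added; 1hr RT; 665/615 nm read.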

For assay [13] the target is unchanged. The assay can be described thus: Adrenergic beta2 receptor (ADRB2) small molecule agonists, cell-based qHTS assay (AID 1963593).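 Also: CHO cells stably overexpressing human ADRB2.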 Summed up:
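CHO cells stably over-expressing ADRB2 were plated overnight at 37C, then dosed with compounds plus a stimulation mix containing 100uM IBMX and 25uM Ro-20-1724 for 0.5hr at room temperature. cAMP was measured by HTRF competition, 1hr.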

Assay [14] deals with D(2) dopamine receptor (Homo sapiens) (UniProt P14416). The assay can be described thus: Dopamine D2 receptor (DRD2) small molecule antagonists, cell-based qHTS assay (AID 1963595; active = well fitted inhibition curve with a large enough effect in the signal ratio in the repeat runs, with a control signal flat; the % refers to the signal ratio). The procedure, abridged:
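HEK293 cells stably expressing DRD2, preincubated with 0.1 mM Ro20-1724 and compounds 10 min, were stimulated with 200 nM NKH477 plus 12 nM quinpirole for 30 min at room temperature; cAMP measured by HTRF (665/620 nm).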

A short description of assay [15]: p53 small molecule agonists, cell-based qHTS assay with rat liver microsomes (AID 1963578). The procedure, abridged:
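Metabolic activation by rat liver microsomes and NADPH, each 0.5 mg/mL final, added right after compounds to p53RE-bla reporter cells (4,000/well, plated 5 h earlier). 16 h at 37 C, then LiveBLAzer substrate for 2 h at room temperature in the dark; fluorescence read-out.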

Assay [16] has as its target 5-hydroxytryptamine receptor 2A (Homo sapiens) (UniProt P28223). Nature of the assay: 5-hydroxytryptamine receptor 2A (HTR2A) small molecule antagonists, cell-based qHTS assay (AID 1963586). Also: nearly all actives have a fitted effect of over 45% in size. Also: potency is read from the fitted curve at half-maximal effect. Summed up: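 Antagonist-mode intracellular calcium assay: DOI (4 nM) added after 5 min compound pre-incubation at room temperature to dye-loaded HTR2A-CHO cells. Fluorescence followed for 3 min, sampled every second.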

Assay [17] in a line: cAMP Responsive Elements (CRE) small molecule agonists, cell-based qHTS assay (AID 1963590). Summed up: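 HEK 293T CRE-bla, 2,000 cells/well, 18 h preincubation 37 C/5% CO2; cpds (DMSO) pinned, 3 h; LiveBLAzer B/G FRET substrate, 2 h RT.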
Assay [18] in a line: cAMP Responsive Elements (CRE) small molecule antagonists, cell-based qHTS assay (AID 1963591; active = well fitted inhibition curve with a large enough effect in the signal ratio in the repeat runs, not every such curve was filed as active; the % refers to the signal ratio). Summed up: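 Beta-lactamase reporter read by FRET substrate (LiveBLAzer B/G) after 2 h at room temperature. CRE-bla HEK293T cells had received compound plus 0.25 uM (final) NKH477 for 3 h at 37 °C.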
Assay [19] has as its target D(2) dopamine receptor (Homo sapiens) (UniProt P14416). Nature of the assay: Dopamine D2 receptor (DRD2) small molecule agonists, cell-based qHTS assay (AID 1963594). Also: nearly all actives have a fitted effect of over 35% in size. Summed up: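 cAMP accumulation in DRD2-HEK293 cells measured by HTRF after 1 h detection; compounds added 10 min before NKH477 (200nM […]) forskolin-analogue stimulation, 30 min at room temperature, with Ro20-1724 present at 0.1 mM final.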

Assay [20] is described as follows: p53 small molecule agonists, cell-based qHTS assay with human liver microsomes (AID 1963577).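 Also: p53 response element beta-lactamase reporter cells with liver microsomes plus NADPH.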 Summed up:
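With metabolic activation: human liver microsomes (0.5 mg/mL final) plus NADPH (0.5 mg/mL final) added alongside compounds to p53RE-bla cells; 16 h 37 C exposure; beta-lactamase read by LiveBLAzer fluorescence.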

Sequence of Muscarinic acetylcholine receptor M1 (Homo sapiens) (P11229 whole entry, looked up): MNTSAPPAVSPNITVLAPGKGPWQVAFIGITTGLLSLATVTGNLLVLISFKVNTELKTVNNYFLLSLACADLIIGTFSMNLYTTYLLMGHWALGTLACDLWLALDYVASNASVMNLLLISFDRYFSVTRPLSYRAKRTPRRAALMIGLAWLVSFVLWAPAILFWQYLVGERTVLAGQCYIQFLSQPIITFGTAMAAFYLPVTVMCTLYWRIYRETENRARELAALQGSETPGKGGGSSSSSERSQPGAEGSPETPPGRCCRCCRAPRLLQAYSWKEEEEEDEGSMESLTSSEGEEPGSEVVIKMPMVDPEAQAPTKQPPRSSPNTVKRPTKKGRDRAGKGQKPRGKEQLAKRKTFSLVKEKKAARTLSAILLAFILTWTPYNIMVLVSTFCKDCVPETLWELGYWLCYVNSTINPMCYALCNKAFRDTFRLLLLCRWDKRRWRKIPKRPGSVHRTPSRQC
Sequence of 5-hydroxytryptamine receptor 2A (Homo sapiens) (P28223 whole entry, looked up): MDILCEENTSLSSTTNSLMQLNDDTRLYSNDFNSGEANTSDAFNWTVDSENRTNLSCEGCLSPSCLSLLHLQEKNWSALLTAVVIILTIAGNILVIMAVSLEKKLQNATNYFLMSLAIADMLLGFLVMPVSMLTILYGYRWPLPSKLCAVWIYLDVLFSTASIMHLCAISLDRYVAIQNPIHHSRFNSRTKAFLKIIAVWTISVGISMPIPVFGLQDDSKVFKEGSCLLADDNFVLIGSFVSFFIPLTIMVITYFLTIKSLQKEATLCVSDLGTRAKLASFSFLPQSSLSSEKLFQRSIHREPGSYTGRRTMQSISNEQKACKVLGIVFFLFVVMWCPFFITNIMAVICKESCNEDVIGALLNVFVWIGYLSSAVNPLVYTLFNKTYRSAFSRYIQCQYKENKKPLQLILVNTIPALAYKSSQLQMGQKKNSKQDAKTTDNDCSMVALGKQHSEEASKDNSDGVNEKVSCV
Sequence of Beta-2 adrenergic receptor (Homo sapiens) (P07550 whole entry, looked up): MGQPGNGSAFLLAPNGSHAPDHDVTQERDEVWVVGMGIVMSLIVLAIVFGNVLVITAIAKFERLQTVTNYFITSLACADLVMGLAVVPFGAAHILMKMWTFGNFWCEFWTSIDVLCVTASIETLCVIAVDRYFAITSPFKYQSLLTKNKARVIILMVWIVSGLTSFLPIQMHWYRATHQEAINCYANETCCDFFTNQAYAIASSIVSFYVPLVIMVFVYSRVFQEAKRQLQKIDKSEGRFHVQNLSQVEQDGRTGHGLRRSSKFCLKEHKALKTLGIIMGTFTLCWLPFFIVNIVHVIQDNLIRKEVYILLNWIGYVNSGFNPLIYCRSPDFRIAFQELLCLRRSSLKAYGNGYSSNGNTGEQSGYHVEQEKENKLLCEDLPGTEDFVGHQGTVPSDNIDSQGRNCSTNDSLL
Sequence of Gonadotropin-releasing hormone receptor (Homo sapiens) (P30968 whole entry, looked up): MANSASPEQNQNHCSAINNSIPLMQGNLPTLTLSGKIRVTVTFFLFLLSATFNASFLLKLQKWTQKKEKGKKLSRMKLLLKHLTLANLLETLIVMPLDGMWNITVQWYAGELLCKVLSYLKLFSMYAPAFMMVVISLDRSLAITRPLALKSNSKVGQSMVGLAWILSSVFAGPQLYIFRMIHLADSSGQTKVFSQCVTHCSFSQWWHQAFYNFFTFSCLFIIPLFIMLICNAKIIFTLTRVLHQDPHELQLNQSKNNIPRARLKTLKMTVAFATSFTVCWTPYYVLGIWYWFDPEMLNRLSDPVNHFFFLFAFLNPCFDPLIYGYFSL
Sequence of KiSS-1 receptor (Homo sapiens) (Q969F8 whole entry, looked up): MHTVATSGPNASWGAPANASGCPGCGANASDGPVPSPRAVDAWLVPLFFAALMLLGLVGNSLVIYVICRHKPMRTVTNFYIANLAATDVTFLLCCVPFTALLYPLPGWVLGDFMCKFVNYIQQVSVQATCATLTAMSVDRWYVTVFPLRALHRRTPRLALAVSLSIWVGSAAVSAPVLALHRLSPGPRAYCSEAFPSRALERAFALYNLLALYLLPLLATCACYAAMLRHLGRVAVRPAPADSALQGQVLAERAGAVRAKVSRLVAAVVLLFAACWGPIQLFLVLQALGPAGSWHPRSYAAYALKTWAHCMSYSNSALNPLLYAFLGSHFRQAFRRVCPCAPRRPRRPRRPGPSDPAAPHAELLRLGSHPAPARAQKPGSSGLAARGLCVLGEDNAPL
Sequence of D(2) dopamine receptor (Homo sapiens) (P14416 whole entry, looked up): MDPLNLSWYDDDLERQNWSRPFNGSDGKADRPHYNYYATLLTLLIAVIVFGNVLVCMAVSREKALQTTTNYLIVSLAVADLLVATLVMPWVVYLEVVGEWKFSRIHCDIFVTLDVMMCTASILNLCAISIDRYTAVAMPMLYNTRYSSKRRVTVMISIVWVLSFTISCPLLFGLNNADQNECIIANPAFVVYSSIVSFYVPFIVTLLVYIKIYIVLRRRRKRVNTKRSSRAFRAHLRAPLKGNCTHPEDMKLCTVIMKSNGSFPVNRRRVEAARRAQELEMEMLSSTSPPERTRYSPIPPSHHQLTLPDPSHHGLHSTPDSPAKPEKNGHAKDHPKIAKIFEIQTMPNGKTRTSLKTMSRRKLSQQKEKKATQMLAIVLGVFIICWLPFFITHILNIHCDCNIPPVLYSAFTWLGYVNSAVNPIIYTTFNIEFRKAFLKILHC

`COc1ccc(/C(=C/C(=O)N2CCOCC2)c2ccc(Cl)cc2)cc1OC`: the Potency entry in assay [1], in assay [2], in assay [3], in assay [4], in [5] and in [6] was “inactive” in each case. The Potency entry in [7], in [8], in assay [9], in assay [10], in assay [11] and in assay [12] was “inactive” each time. In addition, the Potency entry in [13] and in assay [14] was “inactive” each time.
On to `BrCC(Br)C1CCC(Br)C(Br)C1` (configuration not stated), for which the Potency entry in [1], in assay [2], in assay [3], in assay [4], in assay [15] and in assay [5] was “inactive” each time. Besides, the Potency result in assay [6], in assay [7], in assay [8], in assay [16], in assay [9] and in [10] was “inactive” in each case. In addition, the Potency entry in assay [11], in assay [17], in [18], in assay [13], in assay [19] and in assay [14] was “inactive” throughout.
With `O=C(O)c1ccccc1C(=O)Nc1cccc2ccccc12`, the Potency entry in assay [1], in assay [2], in [3], in [4], in [15] and in assay [5] was “inactive” each time. Moreover, the Potency result in assay [6], in [7], in assay [8], in [16], in assay [9] and in [10] was “inactive” throughout. Besides, the Potency entry in [11], in assay [17], in assay [18], in [12], in assay [19] and in assay [14] was “inactive” each time.
In the case of `NCCc1cc(O)c(O)cc1O`, the Potency entry in assay [1], in assay [2], in assay [3], in assay [4], in assay [5] and in [6] was “inactive” throughout. In addition, the Potency entry in assay [7], in assay [10], in assay [11], in assay [17], in assay [18] and in assay [12] was “inactive” throughout. For the same compound, the Potency entry in assay [13], in assay [19] and in assay [14] was “inactive” in each case. Also, the values for the Potency in assay [16] and in [9] were 18.3 µM (active) and 23.9 µM (active), respectively.
Consider `[Cl-].[Cl-].[Sn+2]`, for which the Potency result in assay [1], in assay [2], in assay [3], in assay [4], in assay [5] and in [6] was “inactive” in each case. In addition, the Potency result in assay [7], in assay [16], in [9], in [10], in [11] and in assay [17] was “inactive” in each case. Moreover, the Potency result in assay [18], in assay [12], in assay [19] and in assay [14] was “inactive” each time.
For `Oc1c(I)cc(I)cc1I`, the Potency in assay [1] was 30.6 µM (active); in [16], 42.1 µM (active). The Potency entry in [2], in assay [3], in assay [4], in assay [20], in [5] and in [11] was “inactive” in each case. The Potency entry in assay [18], in assay [12], in assay [19] and in [14] was “inactive” throughout.
Consider `C[C@H]1[C@H](c2ccc(Cl)cc2)SC(=O)N1C(=O)NC1CCCCC1`, for which the Potency result in assay [1], in [2], in assay [3], in assay [4], in [15] and in [5] was “inactive” throughout. The Potency result in assay [6], in assay [7], in assay [16], in [10], in assay [11] and in assay [18] was “inactive” in each case. For the same compound, the Potency entry in [12], in assay [13], in [19] and in assay [14] was “inactive” each time.
For `CC(=O)O.CC(=O)O.CC(=O)O.CC(=O)O.CC(=O)O.CC(=O)O.CC(=O)O.O.O.[Cr].[Cr].[Cr]`, the Potency result in assay [1], in assay [2], in [3], in assay [4], in assay [5] and in assay [6] was “inactive” each time. The Potency entry in [7], in assay [16], in assay [9], in assay [10], in assay [11] and in assay [18] was “inactive” throughout. The Potency entry in assay [12], in assay [13], in assay [19] and in assay [14] was “inactive” each time.
